Several values for one entry are separate records, joined by “and”; a condition that tells them apart may be missing. Equal entries are not always repeated. Records with an inconclusive call do not appear. Some structures have more than one record in an assay (separate samples or runs), and their calls can disagree. Activity calls are given as the source filed them. Rule for the calls, unless noted: active = hit-call score of the fitted dose curve at least 0.9, where 1 is the maximum; inconclusive = response in the unintended direction; inactive = score below 0.9.
Columns and labels:
[1] = biological target: Nuclear receptor subfamily 1 group I member 2 (Mus musculus) (UniProt O54915); experiment: ATG_mPXR_XSP2: Attagene TRANS-FACTORIAL Multi-Species (XSP1) HepG2 Assay for mouse Pregnane X Receptor (PXR) (AID 2283831)
Procedure, shortened: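 Reporter transcripts measured after 24 h dosing by RT-PCR with 6-FAM labelling, HpaI digestion and capillary electrophoresis. Transiently transfected HepG2 with NR-Gal4 chimeras; increase over DMSO baseline scored.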

[2] = biological target: zebrafish Thyroid Hormone Receptor alpha (TRa), thraa (gene 30670) (UniProt Q98867); experiment: ATG_zfTRa_XSP2: Attagene TRANS-FACTORIAL Multi-Species (XSP1) HepG2 Assay for zebrafish Thyroid Hormone Receptor alpha (TRa) (AID 2283832);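 note: actives raise zebrafish TRa-Gal4 reporter transcript above DMSO baseline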
Procedure, shortened: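 Multiplexed TRANS reporter format in HepG2; the medium also contained 3 nM 6-alpha-fluorotestosterone and 1.5 nM norgestrel. Reporter mRNA after 24 h read by RT-PCR and capillary electrophoresis, scored as induction over DMSO.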

[3] = test system: zebrafish Peroxisome Proliferator-activated Receptor gamma (PPARg), gene 557037; experiment: ATG_zfPPARg_XSP2: Attagene TRANS-FACTORIAL Multi-Species (XSP2) HepG2 Assay for zebrafish Peroxisome Proliferator-activated Receptor gamma (PPARg) (AID 2283833);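 note: reporter mRNA from a zebrafish PPARg GAL4 chimera measured by RT-PCR and capillary electrophoresis; actives increase reporter signal over DMSO so AC50 reflects activation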
Procedure: (§1) ATG_XSP2_multi-species_TRANS is a cell-based, multiplexed assay created by modifying the existing Attagene TRANS-FACTORIAL system to include a panel of nuclear receptors from some or all the following species: human (Homo sapiens), mouse (Mus musculus), frog (Xenopus laevis), zebrafish (Danio rerio), chicken (Gallus gallus), and turtle (Chrysemys picta). The ECOTOX-FACTORIAL format uses HepG2, a human liver cell line, with measurements taken at 24 hours after chemical dosing in a 24-well plate. Xsp2 included 3 nM 6-alpha-fluorotestosterone and 1.5 nM norgestrel to stimulate the androgen receptor.ATG_zfPPARg_XSP2 is one of 29 assay components measured or calculated from the ATG_XSP2_multi-species_TRANS assay. It is designed to make measurements of mRNA induction, a form of inducible reporter, as detected with fluorescence intensity signals by Reverse transcription polymerase chain reaction (RT-PCR) and Capillary electrophoresis technology.The assay endpoint ATG_zfPPARg_XSP2 was analyzed in the positive analysis fitting direction relative to DMSO as the negative control and baseline of activity. Using a type of inducible reporter, measures of mRNA for gain-of-signal activity can be used to understand the reporter gene at the transcription factor-level as they relate to the gene PPARg. Furthermore, this assay endpoint can be referred to as a primary readout, because this assay has produced multiple assay endpoints where this one serves a reporter gene function. To generalize the intended target to other relatable targets, this assay endpoint is annotated to the nuclear receptor intended target family, where the subfamily is non-steroidal.
(§2) Human liver HepG2 cells are transiently transfected with multiple reporter transcription units (MRTUs) in 6-well plates using FuGene 6 reagent (Roche; 3 ml FuGene/1 mg DNA). The MRTU constructs are regulated by a cis-regulating element (promoter). […] A major difference between the CIS and TRANS system is that in CIS activities of endogenous TFs are measured, whereas the TRANS assay evaluates changes in activities of exogenous, chimeric NR-Gal4 proteins. […] At the end of 24 hour incubation, total RNA was isolated using TriZol reagent (Invitrogen). The isolated RNA is then reverse-transcribed using oligo(dT) primer and Mo-MLV reverse transcriptase (Invitrogen) with DNAse I (Ambion) treatment for 30 min. The one-tenth of the produced cDNA was amplified by PCR using Taq DNA polymerase (Invitrogen) and two reporter sequence-specific primers. The PCR products were fluorescently labeled by primer extension with 6-arboxyfluorescein (6-FAM) 5'-labeled reporter sequence-specific primer (2 min at 95 C, 20 s at 68 C and 10 min at 72 C) and these products were digested with 5U of HpaI (New England Biolabs) for 2h at 37 C. The fragments were purified using Qiaquick PCR columns (Qiagen), analyzed on an ABI 3130xL genetic analyzer (Applied Biosystems) with peak positions identified by using a set of X-rhodamine (ROX)-labeled MapMarker1000 molecular weight standards (BioVentures). The raw capillary electrophoresis data was processed using Attagraph software (Attagene).

[4] = biological target: zebrafish Thyroid Hormone Receptor beta (TRb), thrb (gene 30607) (UniProt Q9PVE4); experiment: ATG_zfTRb_XSP2: Attagene TRANS-FACTORIAL Multi-Species (XSP1) HepG2 Assay for zebrafish Thyroid Hormone Receptor beta (TRb) (AID 2283836);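 for AC50: potency for induction of reporter signal above DMSO so agonist direction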
Procedure: as §1, with “receptor.ATG_zfTRb_XSP2” for “receptor.ATG_zfPPARg_XSP2”, “ATG_zfTRb_XSP2” for “ATG_zfPPARg_XSP2”, “TR.” for “PPARg.”
as §2

[5] = biological target: Peroxisome proliferator-activated receptor gamma (Homo sapiens) (UniProt P37231); experiment: ATG_hPPARg_XSP2: Attagene TRANS-FACTORIAL Multi-Species (XSP2) HepG2 Assay for human Peroxisome Proliferator-activated Receptor gamma (PPARg) (AID 2283829);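 note: actives raise reporter mRNA above DMSO so AC50 reflects PPARg activation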
Procedure: as §1, with “receptor.ATG_hPPARg_XSP2” for “receptor.ATG_zfPPARg_XSP2”, “ATG_hPPARg_XSP2” for “ATG_zfPPARg_XSP2”
as §2

[6] = biological target: mouse Peroxisome Proliferator-activated Receptor gamma (PPARg), Pparg (gene 19016) (UniProt P37238); experiment: ATG_mPPARg_XSP2: Attagene TRANS-FACTORIAL Multi-Species (XSP2) HepG2 Assay for mouse Peroxisome Proliferator-activated Receptor gamma (PPARg) (AID 2283830);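 note: hits are gains in reporter mRNA above DMSO so AC50 marks activation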
Procedure, shortened: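 Multiplexed TRANS reporter readout: after 24 h chemical exposure of transfected HepG2 cells (with 3 nM 6-alpha-fluorotestosterone, 1.5 nM norgestrel present), RNA reverse-transcribed, amplified, 6-FAM-labelled and resolved by capillary electrophoresis; mouse PPARg-Gal4 induction scored against DMSO.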

[7] = test system: turtle Thyroid Hormone Receptor, alpha (TRa), gene 101949057; experiment: ATG_trTRa_XSP2: Attagene TRANS-FACTORIAL Multi-Species (XSP1) HepG2 Assay for turtle Thyroid Hormone Receptor, alpha (TRa) (AID 2283834);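 note: hits raise reporter mRNA over the DMSO baseline so AC50 marks activators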
Procedure, shortened: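 Turtle TRa-Gal4 chimera activity in transfected human HepG2 cells: reporter transcripts quantified by RT-PCR, 6-FAM labelling and capillary electrophoresis 24 h post-dosing; positive direction versus DMSO, medium containing 3 nM 6-alpha-fluorotestosterone and 1.5 nM norgestrel.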

[8] = ATG_M_61_XSP2: Attagene TRANS-FACTORIAL Multi-Species (XSP2) HepG2 Assay for M61 Transcription Factor (Internal Marker) (AID 2283835; active = hit-call score of the fitted dose curve at least 0.9, where 1 is the maximum; inactive = score below 0.9;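 note: reporter mRNA of an internal background marker read by RT-PCR and capillary electrophoresis; active means a rise in signal above the DMSO baseline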)
Procedure, shortened: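 Signal was mRNA induction detected as fluorescence after RT-PCR and capillary electrophoresis, analysed in the gain direction with DMSO as baseline. HepG2 cells transiently carrying reporter constructs received chemicals for 24 h.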

[9] = ATG_XTT_Cytotoxicity_XSP2: Cytotoxicity Assessment in the Attagene TRANS-FACTORIAL Multi-Species (XSP2) HepG2 Assay (AID 2283837)
Procedure, shortened: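 XTT-based cell number read-out in human HepG2 liver cells carrying transfected reporter units, measured 24 h after chemical dosing. Activity is signal loss versus DMSO baseline.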

[10] = biological target: human Thyroid hormone Receptor alpha (TRa), THRA (gene 7067) (UniProt P10827); experiment: ATG_hTRa_XSP2: Attagene TRANS-FACTORIAL Multi-Species (XSP2) HepG2 Assay for human Thyroid hormone Receptor alpha (TRa) (AID 2283838)
Procedure, shortened: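 Gain-of-signal in reporter mRNA, relative to DMSO, after 24 h dosing of transfected HepG2; quantitation by RT-PCR fragment analysis on capillary electrophoresis.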

Measured: AC50

Nuclear receptor subfamily 1 group I member 2 (Mus musculus), sequence (O54915 whole entry, looked up, the tested form may be a part): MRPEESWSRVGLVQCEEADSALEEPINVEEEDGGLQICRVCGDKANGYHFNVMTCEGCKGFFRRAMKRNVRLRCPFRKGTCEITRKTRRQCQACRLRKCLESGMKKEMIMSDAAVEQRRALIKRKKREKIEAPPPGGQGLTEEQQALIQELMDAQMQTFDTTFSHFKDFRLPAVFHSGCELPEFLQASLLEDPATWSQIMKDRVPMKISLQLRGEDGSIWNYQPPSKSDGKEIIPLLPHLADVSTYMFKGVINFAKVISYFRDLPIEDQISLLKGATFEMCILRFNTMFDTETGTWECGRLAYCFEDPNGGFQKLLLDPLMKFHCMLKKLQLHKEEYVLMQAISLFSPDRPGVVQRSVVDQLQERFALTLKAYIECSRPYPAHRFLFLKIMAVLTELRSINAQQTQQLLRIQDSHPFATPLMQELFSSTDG
mouse Peroxisome Proliferator-activated Receptor gamma (PPARg), Pparg (gene 19016), sequence (P37238 whole entry, looked up, the tested form may be a part): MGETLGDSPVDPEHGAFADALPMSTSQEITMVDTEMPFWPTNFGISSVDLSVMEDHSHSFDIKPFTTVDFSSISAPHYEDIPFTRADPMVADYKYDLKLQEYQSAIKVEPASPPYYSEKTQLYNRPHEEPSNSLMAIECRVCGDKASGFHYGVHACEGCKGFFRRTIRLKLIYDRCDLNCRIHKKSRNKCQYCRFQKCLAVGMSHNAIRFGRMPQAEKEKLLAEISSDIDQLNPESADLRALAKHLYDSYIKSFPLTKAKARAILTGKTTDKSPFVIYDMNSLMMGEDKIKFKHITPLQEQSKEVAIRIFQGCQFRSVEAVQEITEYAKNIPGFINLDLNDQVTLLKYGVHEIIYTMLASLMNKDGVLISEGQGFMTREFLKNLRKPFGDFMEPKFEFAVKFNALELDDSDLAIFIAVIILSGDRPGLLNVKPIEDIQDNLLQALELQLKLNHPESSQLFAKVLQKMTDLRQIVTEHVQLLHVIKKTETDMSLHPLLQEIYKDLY
zebrafish Thyroid Hormone Receptor alpha (TRa), thraa (gene 30670), sequence (Q98867 whole entry, looked up, the tested form may be a part): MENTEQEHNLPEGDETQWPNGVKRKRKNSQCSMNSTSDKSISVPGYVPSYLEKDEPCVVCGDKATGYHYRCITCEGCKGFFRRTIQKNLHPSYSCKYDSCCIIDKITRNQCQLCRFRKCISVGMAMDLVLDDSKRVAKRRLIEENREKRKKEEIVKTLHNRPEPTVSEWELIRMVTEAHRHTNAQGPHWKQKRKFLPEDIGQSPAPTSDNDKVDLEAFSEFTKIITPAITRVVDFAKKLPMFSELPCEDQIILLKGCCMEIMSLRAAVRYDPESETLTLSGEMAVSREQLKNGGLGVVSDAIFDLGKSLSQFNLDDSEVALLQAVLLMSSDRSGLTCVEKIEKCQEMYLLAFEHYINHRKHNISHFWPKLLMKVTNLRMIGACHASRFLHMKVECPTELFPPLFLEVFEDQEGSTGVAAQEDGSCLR
Peroxisome proliferator-activated receptor gamma (Homo sapiens), sequence (P37231 whole entry, looked up): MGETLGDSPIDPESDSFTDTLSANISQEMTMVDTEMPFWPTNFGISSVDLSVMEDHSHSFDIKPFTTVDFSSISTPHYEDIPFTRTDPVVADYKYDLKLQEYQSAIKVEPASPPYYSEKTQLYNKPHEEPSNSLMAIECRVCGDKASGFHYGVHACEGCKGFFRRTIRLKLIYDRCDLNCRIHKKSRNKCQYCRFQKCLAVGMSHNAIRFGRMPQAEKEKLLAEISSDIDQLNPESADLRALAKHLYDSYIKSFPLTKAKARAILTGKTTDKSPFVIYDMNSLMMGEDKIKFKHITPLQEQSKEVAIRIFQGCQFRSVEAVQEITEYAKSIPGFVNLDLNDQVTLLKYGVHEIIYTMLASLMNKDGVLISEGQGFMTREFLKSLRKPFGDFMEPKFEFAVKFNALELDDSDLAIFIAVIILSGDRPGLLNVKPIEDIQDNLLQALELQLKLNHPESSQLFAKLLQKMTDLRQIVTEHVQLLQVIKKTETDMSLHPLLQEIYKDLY
human Thyroid hormone Receptor alpha (TRa), THRA (gene 7067), sequence (P10827 whole entry, looked up, the tested form may be a part): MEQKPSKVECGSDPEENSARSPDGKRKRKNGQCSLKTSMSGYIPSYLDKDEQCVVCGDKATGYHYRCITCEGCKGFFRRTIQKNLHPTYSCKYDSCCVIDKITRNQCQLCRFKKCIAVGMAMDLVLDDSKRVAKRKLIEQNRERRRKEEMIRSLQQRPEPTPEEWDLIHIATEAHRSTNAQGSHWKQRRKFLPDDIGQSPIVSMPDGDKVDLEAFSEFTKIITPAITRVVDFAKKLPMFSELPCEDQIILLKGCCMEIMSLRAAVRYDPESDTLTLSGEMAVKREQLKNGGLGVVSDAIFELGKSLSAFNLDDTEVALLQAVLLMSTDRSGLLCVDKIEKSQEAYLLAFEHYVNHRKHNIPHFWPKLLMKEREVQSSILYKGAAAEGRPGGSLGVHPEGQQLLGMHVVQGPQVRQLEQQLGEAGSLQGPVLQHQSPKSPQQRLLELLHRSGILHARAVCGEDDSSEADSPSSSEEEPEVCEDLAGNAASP
zebrafish Thyroid Hormone Receptor beta (TRb), thrb (gene 30607), sequence (Q9PVE4 whole entry, looked up): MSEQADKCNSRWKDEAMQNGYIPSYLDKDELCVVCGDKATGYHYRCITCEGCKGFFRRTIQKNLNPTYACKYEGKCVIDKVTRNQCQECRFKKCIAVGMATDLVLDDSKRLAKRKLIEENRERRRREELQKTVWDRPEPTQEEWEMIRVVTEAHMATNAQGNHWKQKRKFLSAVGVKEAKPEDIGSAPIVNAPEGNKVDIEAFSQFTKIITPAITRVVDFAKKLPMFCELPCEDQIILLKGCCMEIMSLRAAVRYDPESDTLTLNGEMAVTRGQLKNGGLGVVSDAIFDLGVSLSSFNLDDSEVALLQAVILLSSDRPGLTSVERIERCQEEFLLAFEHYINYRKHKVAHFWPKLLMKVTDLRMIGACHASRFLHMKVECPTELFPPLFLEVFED

CCCCC(CC)COC(=O)c1ccc(O)cc1 (stereo not drawn)
active: [1] 56.4 µM | [3] 60 µM
inactive: [2] | [4]

OCc1cccc(Oc2ccccc2)c1
active: [5] 60.3 µM and 36.7 µM | [6] 40.6 µM and 34.9 µM | [1] 57.4 µM
inactive: [1] | [2] | [3] | [7] | [8] | [4] | [9] | [10]

BrCc1cccc(Oc2ccccc2)c1
inactive: [1] | [2] | [3] | [7] | [8] | [4] | [10]
active: [5] 58.6 µM and 35.6 µM | [6] 66.6 µM and 39 µM | [1] 27.7 µM

O=c1c(O)c(-c2ccc(O)cc2)oc2cc(O)cc(O)c12
inactive: [1] | [2] | [3] | [7] | [8] | [4] | [9] | [10]
active: [5] 12.5 µM and 7.02 µM | [6] 12 µM

Oc1ccc2cc(SSc3ccc4cc(O)ccc4c3)ccc2c1
active: [5] 4.81 µM and 4.29 µM | [6] 7.19 µM and 5.11 µM | [1] 36.2 µM and 20.8 µM | [2] 156 µM | [7] 26.8 µM | [4] 154 µM | [10] 132 µM
inactive: [2] | [3] | [7] | [8] | [4] | [9] | [10]

Clc1ccc(C(c2ccccc2Cl)C(Cl)Cl)cc1 (stereo not drawn)
active: [1] 5.19 µM and 5.09 µM | [9] 100 µM
inactive: [5] | [6] | [2] | [3] | [8] | [4] | [10]

Cc1cc(=O)oc2cc(N(C)C)ccc12
inactive: [2] | [3] | [7] | [8] | [4] | [9] | [10]
active: [5] 24.8 µM and 17 µM | [6] 33.5 µM and 27.8 µM | [1] 4.03 µM and 6.44 µM
